Bioassay records deposited in PubChem BioAssay by Buhrlage Lab, Dana-Farber Cancer Institute and Novartis Institutes for BioMedical Research (Cambridge, Mass).
USP30 block = blocks human USP30 ubiquitin-rhodamine cleavage | inhibition, % at 25 µM | Q70CQ3 | actives 5.3% (n = 47,000) | AID 1645860 | purified USP30, Ub-rhodamine cleavage fluorescence
Target sequence (Q70CQ3 whole entry, looked up): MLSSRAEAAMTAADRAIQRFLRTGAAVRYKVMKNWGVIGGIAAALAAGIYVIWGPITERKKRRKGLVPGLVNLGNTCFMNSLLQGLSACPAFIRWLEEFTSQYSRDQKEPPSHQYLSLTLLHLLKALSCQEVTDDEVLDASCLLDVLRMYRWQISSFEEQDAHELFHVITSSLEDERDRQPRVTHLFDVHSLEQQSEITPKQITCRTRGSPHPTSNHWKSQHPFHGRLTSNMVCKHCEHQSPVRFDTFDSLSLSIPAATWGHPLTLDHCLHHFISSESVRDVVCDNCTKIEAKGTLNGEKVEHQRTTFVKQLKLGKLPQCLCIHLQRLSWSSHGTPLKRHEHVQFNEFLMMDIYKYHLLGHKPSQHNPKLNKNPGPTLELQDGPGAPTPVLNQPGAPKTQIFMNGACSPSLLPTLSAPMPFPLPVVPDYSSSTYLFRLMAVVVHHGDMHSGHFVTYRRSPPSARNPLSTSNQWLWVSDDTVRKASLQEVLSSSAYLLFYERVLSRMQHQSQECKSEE
USP10 inh = human USP10 deubiquitinase inhibition | purified USP10, Ub-rhodamine fluorescence, 60 min | AID 1645856 | inhibition, % at 20 µM | Q14694 | actives 1.1% (n = 47,000)
USP28 inh = inhibitors of human USP28 deubiquitinase | Q96RU2 | purified USP28, Ub-rhodamine cleavage fluorescence, 30 min | inhibition, % at 25 µM | actives 3% (n = 47,000) | AID 1645857
USP17 block = inhibitors of human USP17 deubiquitinase. A8MUK1. purified USP17, Ub-rhodamine cleavage fluorescence, 3 h. inhibition, % at 50 µM. actives 6.5% (n = 47,000). AID 1645855
USP8 inh = inhibitors of human USP8 deubiquitinase | AID 1645853 | inhibition, % at 20 µM | P40818 | purified USP8, Ub-rhodamine cleavage fluorescence, 30 min | actives 4.2% (n = 47,000)
A number is an active result; n = inactive; x = no result given. Most compounds without a hit are left out; they make up all but 13% or so of the library. Rule as the data show it: active = inhibition above about 30%; inactive = the rest.

SMILES | USP30 block | USP10 inh | USP28 inh | USP17 block | USP8 inh
O=C(NC1(O)C(=O)c2ccccc2C1=O)c1cccc2c1-c1ccccc1C2=O | 45 | n | n | 91 | 95
Cc1cccc(Oc2ncnc3oc(C)c(C)c23)c1 | n | n | n | n | n
CCOc1ncccc1C(=O)Nc1ccnn1C(C)C1CC1 (stereo unspecified) | n | n | n | n | n
Cc1cnc(C2COCCN2C(=O)c2ccc3ncccc3c2)[nH]1 (stereo unspecified) | n | n | n | n | n
Cc1cc(C)n2nc(NCc3cccc(Cl)c3)nc2n1 | n | n | 32 | n | n
O=C(NC1CCCC1)c1ccccc1N1C(=O)[C@@H]2Cc3c([nH]c4ccccc34)C(c3cccc(Cl)c3)N2C1=O (stereo partly specified) | n | n | n | n | n
CCc1ccc2[nH]c3c(c(=O)c2c1)CN(CC(=O)NCc1ccc2c(c1)OCO2)CC3 | n | n | n | 70 | n
OC(c1ccc2c(c1)OCO2)c1ncc(-c2ccc3ccccc3c2)[nH]1 (stereo unspecified) | n | n | n | n | 40.0
O=C(c1ccc(Cl)cc1)N(c1ccccn1)C1CCCCC1 | 81 | 71 | 48 | 87 | 54
NC(=O)c1cncc(Sc2ccccc2)n1 | n | n | n | n | n
Cc1ccc(NC(=O)c2cc(-c3cccnc3)n[nH]2)cc1F | 49 | n | 34 | 40 | 99
Cc1ccccc1N1CC(c2nnc(NC(=O)Cc3c(F)cccc3Cl)s2)CC1=O (stereo unspecified) | n | n | n | x | n
CCOc1ccccc1NC(=O)Cn1c(=O)n(CCCC(=O)NCc2ccc(C)cc2)c(=O)c2sccc21 | 37 | 56 | 36 | 83 | 47
COc1ccc(C)cc1NC(=O)Cn1c(C)cc(C)c1-c1nc(C(C)C)no1 | 31 | n | n | n | n
COc1ccc(-c2noc(CCC3CCCC3)n2)cc1OC | n | n | n | n | n
COc1ccc(NC(=O)CN2C(=O)c3ccccc3Sc3ccc(C(=O)N4CCCC4)cc32)c(OC)c1 | 48.6 | n | n | 54.6 | n
O=C(CSc1n[nH]c(-c2ccncc2)n1)NC1CCCCC1 | n | n | n | x | n
CCc1ccccc1NC(=O)CCCN1C(=O)c2cccnc2Sc2ccccc21 | n | n | n | n | n
O=C(Nc1ccccc1F)NC1CCN(c2ccc(F)cc2)C1=O (stereo unspecified) | 80 | n | n | 51 | n
COc1cnc(-c2ccccn2)nc1Sc1cccc(C(F)(F)F)c1 | n | n | n | n | n
COc1ccc(C(=O)Nc2cnc(N3CCCCC3)nc2)cc1 | n | n | 38 | n | n
Cc1ccc(NC2c3ccccc3C(=O)N2c2ccccn2)cc1 (stereo unspecified) | n | n | n | n | n
O=C(Nc1ccncc1)c1cc(Br)ccc1F | 35 | n | n | n | n
CCN1CCN(c2ccc(NC(=O)c3ccc(OC)cc3)cn2)C1=O | n | n | 45 | n | n
CCc1noc(C)c1C(=O)Nc1nnc(C2CC2)s1 | n | n | n | n | n
SMILES | USP30 block | USP10 inh | USP28 inh | USP17 block | USP8 inh
COc1cc2[nH]c(=O)n(Cc3ccc(C(=O)N4CCN(C5CCCCC5)CC4)cc3)c(=O)c2cc1OC | 33 | n | n | n | n
CCC(=O)N1c2ccc(S(=O)(=O)NCC(=O)NCc3ccc(C)cc3)cc2CC1C (stereo unspecified) | 34 | n | n | n | n
CC(C)(C)c1ccc(C(=O)NCc2cccnc2)s1 | n | n | n | x | n
O=C(Nc1ccc(-c2nnc3n2CCCCC3)cc1)c1ccc2c(c1)OCO2 | n | n | 71 | n | n
Cc1ccc(NC2=NC(c3ccccc3)(C(F)(F)F)C(C#N)=C3C=CC=CN23)cc1 (stereo unspecified) | n | n | n | n | 63
CN(Cc1ccc2c(c1)OCO2)C(=O)c1nc(-c2ccccc2)n(-c2ccccc2)n1 | n | n | n | n | n
CC(NC(=O)c1noc2c1CCc1sccc1-2)c1ccccc1 (stereo unspecified) | n | n | n | n | n
N#Cc1cccc(S(=O)(=O)c2c[nH]c3cc(Cl)ccc3c2=O)c1 | n | n | n | 46.1 | 56.8
COc1cccc(-c2nc(CC(=O)NCCc3c[nH]c4ccc(OC)cc34)cs2)c1 | n | n | n | n | n
CC1(c2ncc(CNC(=O)c3n[nH]c4c3CCCC4)cn2)CCCCO1 (stereo unspecified) | 32 | n | n | n | n
CSc1cccc(NC(=O)C2Cc3ccccc3CN2C(=O)c2ccco2)c1 (stereo unspecified) | n | n | n | 31.4 | n
